Drawing on ChEMBL document CHEMBL3988442, “University of Dundee, Small-Polar-MMV Screening Library” (2021), this text covers Percent Effect for ten compounds.

For some assays here: Potency and affinity values are given separately.

Parameters in all cases: scale not given: direction of the effect not stated beside the values
Experiment [1] addresses Protein translocase subunit SecA (Escherichia coli (strain K12)) (UniProt P10408). Briefly: Assay to Identify E. coli SecA ATPase Inhibitors. It is filed as functional. The conditions noted are these: 30 µM.
The target in experiment [2] is T1, Ubiquitin-activating enzyme e1, putative (Leishmania donovani (strain BPK282A1)) (UniProt E9BSI1).
T1 sequence (whole entry): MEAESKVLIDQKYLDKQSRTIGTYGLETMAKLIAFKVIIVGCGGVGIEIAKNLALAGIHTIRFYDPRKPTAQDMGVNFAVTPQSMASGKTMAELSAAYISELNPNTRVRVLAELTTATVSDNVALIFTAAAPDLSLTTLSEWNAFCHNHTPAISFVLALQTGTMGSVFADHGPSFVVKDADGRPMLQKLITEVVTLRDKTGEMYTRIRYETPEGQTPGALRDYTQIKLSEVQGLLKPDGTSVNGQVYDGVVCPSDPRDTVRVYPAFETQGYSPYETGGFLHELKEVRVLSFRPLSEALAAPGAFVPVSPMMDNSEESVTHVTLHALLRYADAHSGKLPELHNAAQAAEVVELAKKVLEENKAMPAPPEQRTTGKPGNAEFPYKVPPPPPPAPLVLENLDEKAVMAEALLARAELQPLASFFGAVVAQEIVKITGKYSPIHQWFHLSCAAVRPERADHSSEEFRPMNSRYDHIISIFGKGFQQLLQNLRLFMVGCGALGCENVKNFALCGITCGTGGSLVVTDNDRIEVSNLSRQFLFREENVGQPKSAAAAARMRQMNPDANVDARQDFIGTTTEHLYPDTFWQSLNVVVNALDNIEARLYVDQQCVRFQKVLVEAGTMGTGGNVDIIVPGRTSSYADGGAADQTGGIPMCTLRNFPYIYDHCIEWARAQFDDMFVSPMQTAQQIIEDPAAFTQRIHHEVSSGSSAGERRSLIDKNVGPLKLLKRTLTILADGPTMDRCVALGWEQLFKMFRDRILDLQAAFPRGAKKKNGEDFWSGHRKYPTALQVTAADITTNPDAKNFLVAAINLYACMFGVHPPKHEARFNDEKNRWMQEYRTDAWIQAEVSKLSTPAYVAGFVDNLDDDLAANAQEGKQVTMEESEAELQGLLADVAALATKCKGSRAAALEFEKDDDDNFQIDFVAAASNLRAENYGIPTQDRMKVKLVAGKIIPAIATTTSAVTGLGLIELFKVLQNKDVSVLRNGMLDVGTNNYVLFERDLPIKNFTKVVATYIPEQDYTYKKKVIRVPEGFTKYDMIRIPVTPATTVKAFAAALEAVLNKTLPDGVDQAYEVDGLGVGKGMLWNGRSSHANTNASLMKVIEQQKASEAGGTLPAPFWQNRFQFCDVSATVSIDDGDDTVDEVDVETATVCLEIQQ
The experiment in a line: Leishmania donovani Ubiquitin Activating Enzyme (LdE1). Format: functional. The note with it: 30 µM.

The target of experiment [3] is AMP-activated protein kinase, AMPK (Homo sapiens) (UniProt P54646+O43741+P54619+Q9UGJ0+Q9Y478+Q13131+Q9UGI9). The experiment in a line: AMP-dependent Kinase enzyme assay. An in vitro enzyme assay that detects ADP turnover that is directly proportional to AMPK activity. This uses naive AMPK that is activated during the assay with MK-8722. The note with it: 30 µM. It is filed as functional.

The target of experiment [4] is Sialic acid-binding Ig-like lectin 9 (Homo sapiens) (UniProt Q9Y336). Briefly: Hs-Siglec9 ALPHAscreen SOP 20170721. The note with it: 10 µM. For orientation: In Alpha technology, singlet oxygen from a donor bead excites a nearby acceptor bead.
The test system of the next experiment is Trypanosoma cruzi. The experiment in a line: Trypanosoma cruzi phosphomannomutase and mannose-1-phosphate guanylyltransferase assay. The note with it: 10 µM. It is filed as functional.
Experiment [5] deals with T2, Arginase-2, mitochondrial (Homo sapiens) (UniProt P78540).
T2 sequence (whole entry): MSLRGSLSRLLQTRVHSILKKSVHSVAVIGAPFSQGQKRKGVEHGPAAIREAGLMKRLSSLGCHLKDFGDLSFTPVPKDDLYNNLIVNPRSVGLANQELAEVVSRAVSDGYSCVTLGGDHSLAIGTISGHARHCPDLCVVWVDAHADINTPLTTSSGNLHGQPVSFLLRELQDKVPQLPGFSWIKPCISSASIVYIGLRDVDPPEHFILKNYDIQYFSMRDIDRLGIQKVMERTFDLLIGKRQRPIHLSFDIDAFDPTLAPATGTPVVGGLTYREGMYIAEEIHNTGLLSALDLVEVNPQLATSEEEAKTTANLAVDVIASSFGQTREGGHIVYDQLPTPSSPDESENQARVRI
Briefly: in vitro enzyme assay to detect the production of urea directly proportional to the activity of Arginase II. Also: in the data most compounds retested in dose-response had high values. It is filed as functional. The note with it: 33.3 µM.

Experiment [6] has as its target T3, Proteasome subunit beta (Trypanosoma cruzi) (UniProt O96673).
T3 sequence (whole entry): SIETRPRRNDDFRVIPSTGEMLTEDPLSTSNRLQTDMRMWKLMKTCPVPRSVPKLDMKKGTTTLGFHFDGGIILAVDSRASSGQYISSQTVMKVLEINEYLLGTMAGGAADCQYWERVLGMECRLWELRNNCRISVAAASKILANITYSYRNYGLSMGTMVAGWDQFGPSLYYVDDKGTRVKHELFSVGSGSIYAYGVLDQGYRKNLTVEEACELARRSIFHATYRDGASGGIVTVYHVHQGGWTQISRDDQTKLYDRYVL
Briefly: Trypanosoma cruzi proteasome chymotrypsin-like activity (TcProtChymo) assay. Also: in the data most compounds retested in dose-response had high values. It is filed as functional. The note with it: 9.37 µM.

The next experiment is filed under the species Homo sapiens. Briefly: To identify inhibition of the IFN signalling (Jak-Stat) pathway via expression of an eGFP reporter gene under the control of an IFN-stimulated response element (ISRE) containing MxA promoter. It is filed as functional. The note with it: 30 µM.
The target in experiment [7] is T4, Tyrosyl-tRNA synthetase, putative (Trypanosoma cruzi (strain CL Brener)) (UniProt Q4DSP6).
T4 sequence (whole entry): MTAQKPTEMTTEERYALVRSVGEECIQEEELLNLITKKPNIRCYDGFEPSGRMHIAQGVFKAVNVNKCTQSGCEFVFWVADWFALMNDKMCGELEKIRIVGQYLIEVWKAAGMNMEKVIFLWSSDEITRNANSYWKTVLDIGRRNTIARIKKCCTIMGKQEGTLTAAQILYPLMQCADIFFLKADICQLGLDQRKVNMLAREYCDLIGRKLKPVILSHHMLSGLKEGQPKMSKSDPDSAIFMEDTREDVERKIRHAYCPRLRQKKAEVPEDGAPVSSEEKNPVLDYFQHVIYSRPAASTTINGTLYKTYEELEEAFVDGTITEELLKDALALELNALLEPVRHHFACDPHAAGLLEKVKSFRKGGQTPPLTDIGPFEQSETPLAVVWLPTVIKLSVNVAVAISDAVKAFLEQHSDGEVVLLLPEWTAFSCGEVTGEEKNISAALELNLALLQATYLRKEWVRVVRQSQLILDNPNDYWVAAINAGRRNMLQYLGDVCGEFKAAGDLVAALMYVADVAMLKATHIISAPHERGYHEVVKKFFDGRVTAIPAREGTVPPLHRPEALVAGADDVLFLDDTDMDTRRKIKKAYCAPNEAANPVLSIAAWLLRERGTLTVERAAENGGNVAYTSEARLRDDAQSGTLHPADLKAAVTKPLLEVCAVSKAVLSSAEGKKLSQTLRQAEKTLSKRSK
Briefly: Trypanosoma cruzi tyrosyl tRNA synthetase (TcYRS) _High Tyrosine SOP. Also: in the data most compounds retested in dose-response had high values. The conditions noted are these: 30 µM. Format: functional.

In experiment [8] the target is T4, Tyrosyl-tRNA synthetase, putative (Trypanosoma cruzi (strain CL Brener)). Briefly: Trypanosoma cruzi tyrosyl tRNA synthetase (TcYRS) SOP. Format: functional. The conditions noted are these: 30 µM.
The target in experiment [9] is Chromo domain-containing protein 1 (Saccharomyces cerevisiae (strain ATCC 204508 / S288c) (Baker's yeast)) (UniProt P32657). The experiment in a line: ScCHD-1 Enzyme Inhibition Assay. Also: in the data most compounds retested in dose-response had high values. Format: functional. The note with it: 30 µM.
Chain of Chromo domain-containing protein 1 (Saccharomyces cerevisiae (strain ATCC 204508 / S288c) (Baker's yeast)) (P32657 whole entry, the tested form may be a part): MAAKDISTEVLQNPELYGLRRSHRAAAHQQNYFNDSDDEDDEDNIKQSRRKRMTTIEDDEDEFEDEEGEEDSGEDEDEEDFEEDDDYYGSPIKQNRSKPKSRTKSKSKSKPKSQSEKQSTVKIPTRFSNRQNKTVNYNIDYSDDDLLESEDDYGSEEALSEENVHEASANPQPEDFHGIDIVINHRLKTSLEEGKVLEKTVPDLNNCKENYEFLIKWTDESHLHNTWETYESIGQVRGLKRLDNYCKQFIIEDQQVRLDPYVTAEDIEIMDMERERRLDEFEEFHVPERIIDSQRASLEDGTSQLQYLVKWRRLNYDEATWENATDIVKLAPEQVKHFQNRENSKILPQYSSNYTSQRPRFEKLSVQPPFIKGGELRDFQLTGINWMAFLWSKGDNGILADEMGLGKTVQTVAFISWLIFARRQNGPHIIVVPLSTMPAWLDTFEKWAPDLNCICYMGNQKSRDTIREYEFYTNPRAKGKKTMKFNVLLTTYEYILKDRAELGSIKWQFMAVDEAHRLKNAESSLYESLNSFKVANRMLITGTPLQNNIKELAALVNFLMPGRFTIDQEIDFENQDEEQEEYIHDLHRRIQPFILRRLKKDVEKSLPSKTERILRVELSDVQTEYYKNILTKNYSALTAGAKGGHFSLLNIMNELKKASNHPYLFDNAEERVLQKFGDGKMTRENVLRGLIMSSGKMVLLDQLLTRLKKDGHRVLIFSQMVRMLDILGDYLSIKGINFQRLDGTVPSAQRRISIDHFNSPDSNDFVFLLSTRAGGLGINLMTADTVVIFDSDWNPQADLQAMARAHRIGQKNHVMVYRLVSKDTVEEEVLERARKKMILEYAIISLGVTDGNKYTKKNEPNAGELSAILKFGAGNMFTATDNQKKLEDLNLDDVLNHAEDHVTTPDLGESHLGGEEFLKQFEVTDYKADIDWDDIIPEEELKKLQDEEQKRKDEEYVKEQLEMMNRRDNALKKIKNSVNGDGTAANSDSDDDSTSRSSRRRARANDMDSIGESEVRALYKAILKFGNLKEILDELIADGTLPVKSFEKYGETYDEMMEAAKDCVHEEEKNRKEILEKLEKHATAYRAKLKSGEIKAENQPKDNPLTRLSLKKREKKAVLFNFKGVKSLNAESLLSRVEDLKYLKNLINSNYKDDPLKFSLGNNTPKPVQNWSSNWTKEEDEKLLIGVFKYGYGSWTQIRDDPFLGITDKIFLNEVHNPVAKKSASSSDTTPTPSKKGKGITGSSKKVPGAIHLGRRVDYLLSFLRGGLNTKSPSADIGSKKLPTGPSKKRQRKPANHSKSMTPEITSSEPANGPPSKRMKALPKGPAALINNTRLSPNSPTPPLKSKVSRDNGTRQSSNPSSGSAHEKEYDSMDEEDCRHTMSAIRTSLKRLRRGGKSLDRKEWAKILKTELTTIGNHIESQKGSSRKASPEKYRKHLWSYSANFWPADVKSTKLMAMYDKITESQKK

Chain of Sialic acid-binding Ig-like lectin 9 (Homo sapiens) (Q9Y336 whole entry): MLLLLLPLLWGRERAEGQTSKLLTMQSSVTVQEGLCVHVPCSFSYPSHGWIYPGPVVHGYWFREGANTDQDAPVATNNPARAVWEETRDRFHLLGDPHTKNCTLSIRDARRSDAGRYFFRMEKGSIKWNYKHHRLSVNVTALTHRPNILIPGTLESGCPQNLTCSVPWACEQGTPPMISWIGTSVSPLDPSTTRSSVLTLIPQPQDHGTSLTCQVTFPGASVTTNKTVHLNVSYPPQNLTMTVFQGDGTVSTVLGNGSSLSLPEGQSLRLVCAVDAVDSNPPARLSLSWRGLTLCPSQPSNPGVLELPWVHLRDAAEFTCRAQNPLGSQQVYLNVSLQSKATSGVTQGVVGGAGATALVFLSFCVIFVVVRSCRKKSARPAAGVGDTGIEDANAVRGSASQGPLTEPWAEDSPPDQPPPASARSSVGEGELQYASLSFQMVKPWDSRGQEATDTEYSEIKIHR
Chain of Protein translocase subunit SecA (Escherichia coli (strain K12)) (P10408 whole entry): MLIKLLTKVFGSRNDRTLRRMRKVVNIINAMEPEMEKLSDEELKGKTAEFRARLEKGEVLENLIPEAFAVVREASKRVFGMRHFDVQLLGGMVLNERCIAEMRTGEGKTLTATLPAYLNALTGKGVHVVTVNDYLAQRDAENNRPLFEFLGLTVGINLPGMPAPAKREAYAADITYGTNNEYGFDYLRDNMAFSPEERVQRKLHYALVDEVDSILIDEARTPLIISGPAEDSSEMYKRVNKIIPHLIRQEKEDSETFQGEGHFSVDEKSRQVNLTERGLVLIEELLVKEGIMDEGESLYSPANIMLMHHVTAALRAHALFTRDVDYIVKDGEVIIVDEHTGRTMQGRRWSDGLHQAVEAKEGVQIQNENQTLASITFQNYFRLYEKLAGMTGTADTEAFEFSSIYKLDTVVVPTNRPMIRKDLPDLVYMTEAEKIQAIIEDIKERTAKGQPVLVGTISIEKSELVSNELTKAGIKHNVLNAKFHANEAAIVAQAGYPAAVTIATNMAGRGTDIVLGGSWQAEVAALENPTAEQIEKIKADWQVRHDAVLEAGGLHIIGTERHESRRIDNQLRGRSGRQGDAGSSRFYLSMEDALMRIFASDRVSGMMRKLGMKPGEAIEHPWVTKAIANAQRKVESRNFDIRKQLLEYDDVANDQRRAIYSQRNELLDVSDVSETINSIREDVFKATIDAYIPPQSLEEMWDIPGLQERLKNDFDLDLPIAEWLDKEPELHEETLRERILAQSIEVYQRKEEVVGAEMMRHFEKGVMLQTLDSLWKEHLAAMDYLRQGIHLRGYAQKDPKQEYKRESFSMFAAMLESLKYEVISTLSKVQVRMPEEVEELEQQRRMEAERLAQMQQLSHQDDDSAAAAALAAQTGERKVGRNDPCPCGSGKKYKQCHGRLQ

As to `CN(Cc1ccccc1)C1(C(=O)O)Cc2ccccc2C1`, the Percent Effect is -3.87% in experiment [1]; 2.67% in experiment [2]; -2.42% in experiment [3]; 1.78% in experiment [4]; -3.6% in the experiment with Trypanosoma cruzi; 3.12% in experiment [5]. The Percent Effect was 12.9% in [6]; 5.79% in the experiment filed under Homo sapiens; 2.73% in experiment [7]; 8.64% in [8]; -5.27% in experiment [9].
For the compound `CC(C)CN1CCCC2(CCN(C(=O)c3cnccn3)C2)C1` (stereo not given), the Percent Effect was 2.12% in experiment [1]; -2.6% in experiment [2]; -0.541% in experiment [3]; 2.48% in experiment [4]; -4.24% in the experiment on Trypanosoma cruzi; -3.23% in experiment [5]. Further, the Percent Effect in [6] was 3.13%; in the experiment filed under Homo sapiens, 0.321%; in experiment [7], 3.17%; in experiment [8], -3.85%; in experiment [9] it was -5.96%.
On to `CCNC(=O)N1CCCCC1CCO` (stereo not given), for which the Percent Effect in experiment [1] is 1.22%; in [2], 8.11%; in experiment [3], -0.623%; in [4], 17.1%; with Trypanosoma cruzi it was 5.99%; in experiment [5], 6.67%. In addition, the Percent Effect in [6] was -0.69%; in the experiment filed under Homo sapiens it was -3.81%; in experiment [7], 0.529%; in experiment [8], 7.32%; in experiment [9], -10.1%.
Consider `COCCN1CCOCC2(CCCN(Cc3ccc(C)o3)C2)C1` (stereo not given), for which the Percent Effect in experiment [1] is -2.04%; in experiment [2], 13.3%; in experiment [3] it was 0.538%; in [4], -2.47%; in the experiment on Trypanosoma cruzi, 5.6%; in [5] it was -42.1%. Besides, the Percent Effect was 8.55% in experiment [6]; -12.1% in the experiment filed under Homo sapiens; 3.12% in experiment [7]; 2.5% in [8]; -9.46% in experiment [9].
In the case of `Cc1nc(N2CC[C@@H](NC(=O)c3cnccn3)[C@H](O)C2)c2ccsc2n1`, the Percent Effect in [1] is 0.273%; in experiment [2], 8.11%; in experiment [3] it was -4.4%; in experiment [4], 15.3%; in the experiment with Trypanosoma cruzi, 2.7%; in [5], 3.33%. The Percent Effect in experiment [6] is 2.41%; in the experiment filed under Homo sapiens it was 46.9%; in [7], 5.82%; in experiment [8], 19.5%; in [9] it was -3.51%.
For the compound `CN(CCn1cccn1)S(=O)(=O)N1CCCC1c1ccco1` (stereo not given), the Percent Effect is 1.7% in experiment [1]; -5.41% in [2]; -2.17% in [3]; -0.333% in [4]; -5.48% with Trypanosoma cruzi; 9.43% in experiment [5]. Further, the Percent Effect in experiment [6] was -3.05%; in the experiment filed under Homo sapiens, 13.8%; in [7], -0.99%; in experiment [8], -6.1%; in experiment [9] it was 3.02%.
In the case of `Cn1ncc2c(NCCC34CCCN3CCC4)nc(C3CCCC3)nc21`, the Percent Effect in [1] is -5.81%; in experiment [2], 5.48%; in experiment [3], 0.214%; in [4], 3.33%; in the experiment with Trypanosoma cruzi, 0.979%; in [5], 4.09%. Further, the Percent Effect is 5.68% in experiment [6]; -18.5% in the experiment listed under Homo sapiens; 6.45% in experiment [7]; 12.5% in [8]; -5.71% in experiment [9].
Take `Cc1oc(C)c(C(=O)NCc2cccnc2N(C)C)c1C`: the Percent Effect is -1.52% in experiment [1]; 13.2% in [2]; 4.37% in experiment [3]; -11.8% in experiment [4]; -3.57% with Trypanosoma cruzi; -1.53% in experiment [5]. For the same compound, the Percent Effect in experiment [6] is 5.35%; in the experiment filed under Homo sapiens it was -12.2%; in experiment [7] it was 1.47%; in experiment [8], 12.2%; in experiment [9], -9.19%.
Regarding `O=C(c1cccnc1N1CCOCC1)N1CCCC1Cn1cccn1` (stereo not given), the Percent Effect is -4.57% in experiment [1]; 7.79% in experiment [2]; 5.93% in experiment [3]; 8.78% in experiment [4]; 1.47% in the experiment with Trypanosoma cruzi; 0.632% in experiment [5]. The Percent Effect in experiment [6] was -0.242%; in the experiment listed under Homo sapiens it was -15.5%; in experiment [7], 3.81%; in [8] it was 2.35%; in experiment [9], -12%.
For the compound `COC(=O)c1cccc(C(=O)N2CCN(c3cccc(C)c3C)CC2)n1`, the Percent Effect in [1] is -0.0243%; in experiment [2], 20.8%; in [3], -2.32%; in experiment [4], 0.218%; in the experiment on Trypanosoma cruzi it was 2.66%; in experiment [5], 0.645%. The Percent Effect in experiment [6] was 10.3%; in the experiment filed under Homo sapiens, 87%; in experiment [7], 2.12%; in experiment [8] it was 11.5%; in experiment [9], -9.48%.
